PubChem BioAssay (NCATS)
Inconclusive results are not listed. Active and inactive are the calls of the source. Unless noted, the call rests on the fitted dose curve.

What was measured:
[1] = target: Glucocorticoid receptor (Homo sapiens) (UniProt P04150); assay: qHTS assay for small molecule agonists of glucocorticoid receptor signaling (AID 588532; active means well fitted curve in the direction sought with a large enough effect in the signal ratio, with a control signal flat; the % refers to the signal ratio;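 further: 100% = dexamethasone at 0.1 µM and 0% = DMSO only wells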); details: HeLa MMTV-bla, beta-lactamase ratio, agonist, 18 h; activation: stronger effect = higher value, percent of dexamethasone control, DMSO zero
Chain of Glucocorticoid receptor (Homo sapiens) (P04150 whole entry, looked up): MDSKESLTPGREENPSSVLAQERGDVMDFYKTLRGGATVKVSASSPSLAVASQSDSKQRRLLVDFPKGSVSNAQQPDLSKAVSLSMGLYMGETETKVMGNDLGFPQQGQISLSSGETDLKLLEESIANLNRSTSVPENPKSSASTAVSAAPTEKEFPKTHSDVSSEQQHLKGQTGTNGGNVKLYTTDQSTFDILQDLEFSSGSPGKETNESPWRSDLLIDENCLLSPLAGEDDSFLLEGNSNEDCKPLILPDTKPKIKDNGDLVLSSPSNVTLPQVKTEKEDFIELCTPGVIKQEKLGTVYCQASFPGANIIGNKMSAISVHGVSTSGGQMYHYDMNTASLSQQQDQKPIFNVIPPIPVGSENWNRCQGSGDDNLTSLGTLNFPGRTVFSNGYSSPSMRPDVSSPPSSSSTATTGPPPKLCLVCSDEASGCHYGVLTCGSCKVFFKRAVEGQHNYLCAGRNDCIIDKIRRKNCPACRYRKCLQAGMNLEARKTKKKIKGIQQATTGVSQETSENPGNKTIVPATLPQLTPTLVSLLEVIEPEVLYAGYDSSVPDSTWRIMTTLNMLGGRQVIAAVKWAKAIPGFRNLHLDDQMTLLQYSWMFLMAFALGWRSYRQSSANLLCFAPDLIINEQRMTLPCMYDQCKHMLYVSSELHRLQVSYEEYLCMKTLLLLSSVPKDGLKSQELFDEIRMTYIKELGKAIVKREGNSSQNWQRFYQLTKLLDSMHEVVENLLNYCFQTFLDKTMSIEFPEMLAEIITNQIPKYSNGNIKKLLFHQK
Summary of the method: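 Stimulation of a glucocorticoid response element-driven beta-lactamase gene was measured in HeLa cells. Responses were scaled between DMSO basal and 0.1 uM dexamethasone, then fitted for half-maximal stimulation.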

[2] = target: Peroxisome proliferator-activated receptor delta (Homo sapiens) (UniProt Q03181); assay: qHTS assay for small molecule agonists of peroxisome proliferator-activated receptor delta signaling (AID 588534);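 further: 0% = DMSO basal wells and 100% = positive control agonist at 10 µM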
Chain of Peroxisome proliferator-activated receptor delta (Homo sapiens) (Q03181 whole entry, looked up): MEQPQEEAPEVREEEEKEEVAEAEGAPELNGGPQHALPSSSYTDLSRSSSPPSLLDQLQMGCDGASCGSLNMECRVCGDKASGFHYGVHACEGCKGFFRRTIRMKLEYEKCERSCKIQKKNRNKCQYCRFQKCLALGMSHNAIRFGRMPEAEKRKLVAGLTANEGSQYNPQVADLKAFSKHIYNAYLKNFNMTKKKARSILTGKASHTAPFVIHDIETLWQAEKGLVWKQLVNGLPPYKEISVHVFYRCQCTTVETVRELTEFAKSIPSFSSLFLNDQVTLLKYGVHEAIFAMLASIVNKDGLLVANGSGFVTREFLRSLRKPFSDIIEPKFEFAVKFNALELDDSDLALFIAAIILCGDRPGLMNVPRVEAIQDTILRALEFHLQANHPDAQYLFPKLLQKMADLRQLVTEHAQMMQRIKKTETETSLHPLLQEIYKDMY
Summary of the method: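 EC50 and efficacy values derive from Hill fits of a concentration series in a beta-lactamase reporter cell assay. Exposure is 18 hrs at 37 C, with CCF4 fluorescence as the readout.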

[3] = qHTS assay for small molecule antagonists of peroxisome proliferator-activated receptor delta signaling (AID 588535; active means well fitted inhibition curve with a large enough effect in the signal ratio, with a control signal flat, not every such curve was filed as active; the % refers to the signal ratio;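 on max response: cells co-treated with a PPAR-delta agonist as stimulator during compound exposure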); details: HEK293T PPARd-UAS-bla, beta-lactamase FRET ratio, 18 h; 460 nm channel
Summary of the method: (§1)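 Compounds tested in titration on PPAR-delta-UAS-bla HEK293T cells grown in charcoal/dextran-stripped serum (2%); beta-lactamase activity read via CCF4 emission at 460 and 530 nm.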

[4] = target: Peroxisome proliferator-activated receptor delta (Homo sapiens) (UniProt Q03181); assay: as above
Summary of the method: as §1

[5] = target: Peroxisome proliferator-activated receptor gamma (Homo sapiens) (UniProt P37231); assay: qHTS assay for small molecule agonists of peroxisome proliferator-activated receptor gamma signaling (AID 588536; active means well fitted curve in the direction sought with a large enough effect in the signal ratio, with a control signal flat, not every such curve was filed as active; the % refers to the signal ratio;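 further: 0% = DMSO basal wells and 100% = rosiglitazone at 2 µM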)
Chain of Peroxisome proliferator-activated receptor gamma (Homo sapiens) (P37231 whole entry, looked up): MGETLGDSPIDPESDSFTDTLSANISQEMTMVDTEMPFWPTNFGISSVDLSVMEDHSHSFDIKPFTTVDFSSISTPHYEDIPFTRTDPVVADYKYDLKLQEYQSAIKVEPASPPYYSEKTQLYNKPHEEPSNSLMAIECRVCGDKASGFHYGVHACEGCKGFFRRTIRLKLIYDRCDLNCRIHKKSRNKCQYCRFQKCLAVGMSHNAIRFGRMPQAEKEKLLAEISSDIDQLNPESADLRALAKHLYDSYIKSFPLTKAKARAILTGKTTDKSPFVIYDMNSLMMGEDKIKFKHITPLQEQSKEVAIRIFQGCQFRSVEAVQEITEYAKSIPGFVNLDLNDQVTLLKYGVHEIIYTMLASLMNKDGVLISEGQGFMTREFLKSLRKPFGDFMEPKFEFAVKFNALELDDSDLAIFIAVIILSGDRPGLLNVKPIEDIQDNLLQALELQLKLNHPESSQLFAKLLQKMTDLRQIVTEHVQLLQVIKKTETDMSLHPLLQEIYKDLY
Summary of the method: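 Compound treatment: 16 h, 37 C, HEK293 GeneBLAzer cells. Detection: CCF4, 2 h RT. Values: Hill-fit EC50, efficacy as % of 2 uM rosiglitazone.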

[6] = target: Peroxisome proliferator-activated receptor gamma (Homo sapiens) (UniProt P37231); assay: qHTS assay for small molecule antagonists of peroxisome proliferator-activated receptor gamma signaling (AID 588537; active means well fitted inhibition curve with a large enough effect in the signal ratio, with a control signal flat, not every such curve was filed as active; the % refers to the signal ratio;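 further: reporter cells co-stimulated with 50 nM rosiglitazone agonist during compound treatment; % of control where 0% means no effect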)
Summary of the method: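 HEK293 cells, PPAR-gamma-UAS-bla, 3000/well. Pre-incubation 6-6.5 h, 37 C. Compound titration with rosiglitazone 50 nM final, 16 h. CCF4 dye, 2 h RT, dual-emission fluorescence.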

[7] = target: Vitamin D3 receptor (Homo sapiens) (UniProt P11473); assay: qHTS assay for small molecule antagonists of vitamin D receptor signaling (AID 588541);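 further: receptor activated by calcitriol during compound treatment; series mostly up to about 77 µM; on the % scale 0 is the no-effect control and ±100 the full control effect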
Chain of Vitamin D3 receptor (Homo sapiens) (P11473 whole entry, looked up): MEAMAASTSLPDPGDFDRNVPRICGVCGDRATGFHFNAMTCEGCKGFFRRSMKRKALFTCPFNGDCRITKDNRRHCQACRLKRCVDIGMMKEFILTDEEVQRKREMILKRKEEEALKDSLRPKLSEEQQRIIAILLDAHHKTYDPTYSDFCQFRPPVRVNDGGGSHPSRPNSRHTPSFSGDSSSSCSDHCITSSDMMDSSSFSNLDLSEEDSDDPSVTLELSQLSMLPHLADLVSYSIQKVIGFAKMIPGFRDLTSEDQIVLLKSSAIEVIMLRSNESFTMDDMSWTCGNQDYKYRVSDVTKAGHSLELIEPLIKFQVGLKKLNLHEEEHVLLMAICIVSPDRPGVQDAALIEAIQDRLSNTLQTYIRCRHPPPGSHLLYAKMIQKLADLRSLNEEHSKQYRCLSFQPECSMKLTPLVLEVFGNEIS
Summary of the method: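 VDR-UAS-bla HEK293T cells (2000/well, 2% charcoal-stripped FBS) were treated with titrated compounds plus 1-alpha,25-dihydroxyvitamin D3 (50 nM or 3 nM final) for 16 h at 37 C. CCF4 beta-lactamase fluorescence was read; Hill fits gave IC50.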

[8] = target: Vitamin D3 receptor (Homo sapiens) (UniProt P11473); assay: qHTS assay for small molecule agonists of vitamin D receptor signaling (AID 588543);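 further: 0% = DMSO basal and 100% = reference agonist control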
Summary of the method: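 VDR-UAS-bla HEK293T cells, 2000/well, 2% charcoal-stripped FBS; compound titration 16 h at 37 C; CCF4 beta-lactamase ratio read. Normalized to 50 nM 1-alpha,25-dihydroxyvitamin D3 (100%) and DMSO; Hill fit gives EC50, efficacy.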

[9] = qHTS assay for small molecule agonists of retinoid X receptor alpha signaling (AID 588544); details: HEK293T RXRa-UAS-bla, beta-lactamase reporter, 18 h; 530 nm emission;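 on activation: 0% = DMSO basal wells and 100% = reference agonist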
[10] = target: Retinoic acid receptor RXR-alpha (Homo sapiens) (UniProt P19793); assay: as above
Chain of Retinoic acid receptor RXR-alpha (Homo sapiens) (P19793 whole entry, looked up): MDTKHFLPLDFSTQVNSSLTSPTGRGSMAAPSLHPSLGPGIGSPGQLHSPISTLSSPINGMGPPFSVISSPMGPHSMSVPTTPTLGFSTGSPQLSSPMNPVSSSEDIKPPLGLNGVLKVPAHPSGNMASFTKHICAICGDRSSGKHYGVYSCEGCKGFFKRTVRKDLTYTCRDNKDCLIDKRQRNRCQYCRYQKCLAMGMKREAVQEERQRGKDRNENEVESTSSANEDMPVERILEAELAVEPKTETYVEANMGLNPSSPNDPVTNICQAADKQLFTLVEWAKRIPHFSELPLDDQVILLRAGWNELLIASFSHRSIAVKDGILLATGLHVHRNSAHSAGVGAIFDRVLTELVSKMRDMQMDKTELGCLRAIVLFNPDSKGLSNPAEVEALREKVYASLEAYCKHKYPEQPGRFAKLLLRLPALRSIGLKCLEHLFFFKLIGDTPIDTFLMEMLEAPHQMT

[11] = target: Thyroid hormone receptor beta (Homo sapiens) (UniProt P10828); assay: qHTS assay for small molecule agonists of thyroid hormone receptor beta signaling (AID 588545);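 further: 0% = DMSO only and 100% = 10 nM T3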
Chain of Thyroid hormone receptor beta (Homo sapiens) (P10828 whole entry, looked up): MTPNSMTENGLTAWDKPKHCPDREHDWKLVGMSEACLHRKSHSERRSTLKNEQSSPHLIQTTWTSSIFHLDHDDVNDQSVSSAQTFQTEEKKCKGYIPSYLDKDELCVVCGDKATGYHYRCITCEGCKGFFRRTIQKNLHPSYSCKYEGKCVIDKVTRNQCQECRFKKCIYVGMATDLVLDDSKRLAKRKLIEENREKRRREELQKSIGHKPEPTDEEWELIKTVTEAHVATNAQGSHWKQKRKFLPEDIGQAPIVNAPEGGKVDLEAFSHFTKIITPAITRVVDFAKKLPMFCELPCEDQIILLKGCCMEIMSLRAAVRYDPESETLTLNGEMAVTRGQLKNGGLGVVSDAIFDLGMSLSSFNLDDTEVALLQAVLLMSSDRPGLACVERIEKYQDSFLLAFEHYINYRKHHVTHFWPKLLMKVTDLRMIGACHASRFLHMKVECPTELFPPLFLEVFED
Summary of the method: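 TR-UAS-bla-GripTite HEK 293 cells in medium with 2% charcoal/dextran FBS, 0.1 mM NEAA and 1 mM sodium pyruvate were treated with titrated compounds for 18 hrs at 37 C. Beta-lactamase reporter was read with CCF4 dye (ex 405, em 460/530 nm); EC50 from Hill fits.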

[12] = qHTS assay for small molecule antagonists of retinoid X receptor alpha signaling (AID 588546; active means well fitted inhibition curve with a large enough effect in the signal ratio, with a control signal flat, not every such curve was filed as active; the % refers to the signal ratio;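 further: cells stimulated with 9-cis-retinoic acid as agonist; on the % scale 0 is the no-effect control and ±100 the full control effect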); details: HEK293T RXRa-UAS-bla, beta-lactamase ratio, antagonist mode; measured here: W530 green channel, cytotoxicity proxy
Summary of the method: (§2)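 Beta-lactamase reporter inhibition, read as CCF4 fluorescence ratio (ex 405, em 460/530 nm) after 2 h at RT. HEK293T UAS-bla cells, 2500/well, were stimulated with 9-cis-RA at 500 or 100 nM final alongside test compound for 18 h at 37 C.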

[13] = target: Retinoic acid receptor RXR-alpha (Homo sapiens) (UniProt P19793); assay: as above; details: HEK293T RXRa-UAS-bla, beta-lactamase ratio, antagonist mode
Summary of the method: as §2

[14] = target: Thyroid hormone receptor beta (Homo sapiens) (UniProt P10828); assay: qHTS assay for small molecule antagonists of thyroid hormone receptor beta signaling (AID 588547; active means well fitted inhibition curve with a large enough effect in the signal ratio, with a control signal flat, not every such curve was filed as active; the % refers to the signal ratio;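 further: cells stimulated with 0.4 nM T3 agonist during compound exposure; series mostly up to about 77 µM; on the % scale 0 is the no-effect control and ±100 the full control effect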); details: TR-UAS-bla HEK293, beta-lactamase ratio, antagonist mode, 18 h
Summary of the method: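 TR-UAS-bla GripTite HEK293 cells in 2% charcoal/dextran FBS medium were preincubated 4 h at 37 C, given compound (0.59 nM to 92 uM) plus 0.4 nM T3 (final) for 18 h, then CCF4 for 2 h at RT; Hill fit gave IC50.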

[15] = qHTS assay for small molecule activators of the p53 signaling pathway (AID 651743; active means well fitted activation curve with a large enough effect in the signal ratio, not every such curve was filed as active; the % refers to the signal ratio; further: series mostly up to about 92 µM; % of control where 0% means no effect); details: HCT-116 p53RE-bla, beta-lactamase FRET ratio, 16 h; activation: stronger effect = higher value
Summary of the method: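 Here HCT-116 cells with an integrated p53-responsive beta-lactamase gene were incubated with compounds (16 hours, 37 C) after a 5-hour plating period; beta-lactamase activity was detected as fluorescence intensity via B/G FRET substrate.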

[16] = qHTS assay for small molecule activators of the nuclear factor-kappa B (NF-kB) signaling pathway (AID 651749; active means well fitted activation curve with a large enough effect in the signal ratio; the % refers to the signal ratio; further: series mostly up to about 77 µM; % of control where 0% means no effect); details: NF-kB-bla ME-180 cells, beta-lactamase FRET ratio, 16 h; activation: stronger effect = higher value
Summary of the method: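 Beta-lactamase reporter expression, controlled by NF-kB response elements in ME-180 cells, was quantified fluorometrically via FRET disruption; cells at 2,000/well had been incubated with 23 nL test compound for 16 hr.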

[17] = qHTS assay for environmental chemicals that activate the Aryl hydrocarbon Receptor (AhR) signaling pathway (AID 651777; active means well fitted curve in the direction sought with a large enough effect; an effect the other way counts as inactive or inconclusive; further: % of control where 0% means no effect; nearly all actives have a fitted effect of over 15% in size); details: 1A2-DRE human hepatoma cells, luciferase, 24 h; activation: stronger effect = higher value
Summary of the method: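 Luminescence read-out: One-Glo added for 30 min at RT after 24 hr compound treatment (37 C, 5% CO2) of human hepatoma cells expressing a DRE/CYP1A2 promoter–luciferase reporter; increased signal indicates AhR activation.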

[18] = target: Peroxisome proliferator-activated receptor alpha (Homo sapiens) (UniProt Q07869); assay: qHTS assay for small molecule agonists of the peroxisome proliferator-activated receptor alpha (PPARalpha) signaling pathway (AID 651778; active means well fitted curve in the direction sought with a large enough effect; an effect the other way counts as inactive or inconclusive; further: % of control where 0% means no effect); details: PathHunter PPARalpha complementation, chemiluminescence, 6 h; max response: stronger effect = higher value
Chain of Peroxisome proliferator-activated receptor alpha (Homo sapiens) (Q07869 whole entry, looked up): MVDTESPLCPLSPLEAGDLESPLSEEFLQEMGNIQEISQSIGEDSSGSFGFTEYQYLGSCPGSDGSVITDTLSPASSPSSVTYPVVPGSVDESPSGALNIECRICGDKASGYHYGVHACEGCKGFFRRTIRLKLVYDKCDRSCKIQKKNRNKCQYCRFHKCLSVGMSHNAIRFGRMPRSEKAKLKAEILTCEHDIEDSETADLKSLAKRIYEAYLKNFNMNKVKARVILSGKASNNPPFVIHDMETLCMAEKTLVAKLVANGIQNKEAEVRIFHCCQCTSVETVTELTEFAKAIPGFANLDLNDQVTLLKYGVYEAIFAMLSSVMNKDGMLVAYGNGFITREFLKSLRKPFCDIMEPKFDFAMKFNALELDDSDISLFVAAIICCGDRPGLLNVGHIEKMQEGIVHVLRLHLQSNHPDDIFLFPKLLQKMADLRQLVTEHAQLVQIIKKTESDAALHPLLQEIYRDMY
Summary of the method: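 Cells plated at 2,000/well and held overnight at 37 C, 5% CO2, then compound added by pin tool for 6 hr; after PathHunter detection reagent and 60 min at room temperature, chemiluminescence from enzyme complementation was read.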

[19] = qHTS assay for small molecule agonists of the antioxidant response element (ARE) signaling pathway measured by Nrf2-dependant transcriptional activity - cell viability counter screen (AID 720653; active means well fitted curve in the direction sought with a large enough effect in the repeat runs; an effect the other way counts as inactive or inconclusive; further: on the % scale 0 is the no-effect control and ±100 the full control effect); details: ARE-bla HepG2 viability, CellTiter-Glo ATP luminescence, 16 h; max response: stronger effect = lower value
Summary of the method: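 ARE-bla HepG2 cells (2,000/well) rested 5 hrs at 37C/5% CO2, then exposed to compounds in DMSO for 16 hrs. Viability was read in the same wells as intracellular ATP by luminescence, 30 min at room temperature after reagent addition.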

[20] = qHTS assay for cell viability of HEK293 cells (AID 743288; active means well fitted curve in the direction sought with a large enough effect; an effect the other way counts as inactive or inconclusive; further: on the % scale 0 is the no-effect control and ±100 the full control effect; nearly all actives have a fitted effect of over 50% in size); details: ATP luminescence (CellTiter-Glo), 18 h; max response: stronger effect = lower value
Summary of the method: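 Steps: plate 2,000 parental HEK293 cells per well; incubate ≥5 h, 37 C; add compounds in DMSO; incubate 18 h, 37 C; add CellTiter-Glo; wait 30 min at room temperature; read luminescence.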

[21] = qHTS assay for cell viability of the p53RE-bla HCT-116 cell line (AID 743292; active means well fitted curve in the direction sought with a large enough effect; an effect the other way counts as inactive or inconclusive; further: on the % scale 0 is the no-effect control and ±100 the full control effect; nearly all actives have a fitted effect of over 55% in size)
Summary of the method: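 Luminescent ATP quantitation (CellTiter-Glo) served as the viability read-out; reagent was added after 16 h compound exposure at 37 C and read after 30 min at room temperature. Cells: p53RE-bla HCT-116, 4,000 per well.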

[22] = target: Nuclear receptor subfamily 1 group I member 2 (Rattus norvegicus) (UniProt Q9R1A7); assay: qHTS assay for small molecule activators of the rat pregnane X receptor (rPXR) signaling pathway (AID 651751; call rule not given here; further: 0% is about no effect); details: rPXR reporter cells, luciferase (One-Glo), 24 h
Chain of Nuclear receptor subfamily 1 group I member 2 (Rattus norvegicus) (Q9R1A7 whole entry, looked up): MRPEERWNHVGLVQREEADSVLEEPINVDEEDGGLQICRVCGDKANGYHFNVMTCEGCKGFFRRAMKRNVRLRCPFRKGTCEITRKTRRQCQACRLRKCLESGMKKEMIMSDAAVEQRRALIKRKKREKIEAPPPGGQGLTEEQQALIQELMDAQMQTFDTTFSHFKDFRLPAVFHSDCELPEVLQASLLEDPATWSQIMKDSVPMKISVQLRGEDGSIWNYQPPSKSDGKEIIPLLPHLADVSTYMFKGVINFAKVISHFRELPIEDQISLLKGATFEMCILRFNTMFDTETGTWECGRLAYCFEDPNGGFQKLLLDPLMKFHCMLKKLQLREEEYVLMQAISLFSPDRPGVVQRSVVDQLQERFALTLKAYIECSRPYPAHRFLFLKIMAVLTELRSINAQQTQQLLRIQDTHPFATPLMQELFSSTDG

[23] = qHTS assay for small molecule activators of the human pregnane X receptor (PXR) signaling pathway (AID 720659; call rule not given here; further: 0% is about no effect)
[24] = target: Glucocorticoid receptor (Homo sapiens) (UniProt P04150); assay: qHTS assay for small molecule antagonists of glucocorticoid receptor signaling (AID 588533; active means well fitted inhibition curve with a large enough effect in the signal ratio, with a control signal flat, not every such curve was filed as active; the % refers to the signal ratio)
Summary of the method: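 Antagonist-mode qHTS: compound titrations added to GRE-bla HeLa cells, then dexamethasone 2 nM final; 18 h, 37 C. CCF4 FRET fluorescence normalized to dexamethasone and DMSO; IC50 from Hill fit.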

[25] = qHTS assay for small molecule agonists of the antioxidant response element (ARE) signaling pathway (AID 651741; active means well fitted activation curve with a large enough effect in the signal ratio; the % refers to the signal ratio; further: % of control where 0% means no effect)
Summary of the method: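 Beta-lactamase reporter expression driven by the antioxidant response element in HepG2 cells was detected by fluorescence with LiveBLAzer B/G FRET substrate (2 h, room temperature) following 16 h compound treatment at 37 C.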

[26] = qHTS assay for small molecule agonists of the antioxidant response element (ARE) signaling pathway measured by Nrf2-dependant transcriptional activity (AID 720636; active means well fitted curve in the direction sought with a large enough effect in the repeat runs; an effect the other way counts as inactive or inconclusive; further: % of control where 0% means no effect)
Summary of the method: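 HepG2 ARE-luc reporter line, 1% dialyzed FBS; 6 hr attachment at 37 C, compound pinned in, 16 hr at 37 C/5% CO2; ONE-Glo, 30 min RT, luminescence read.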

Cc1cc(C)nc(Nc2ccccc2)n1
1.3%: max response [9]
-19.7%: max response [3]
inactive: activation [1] -19% | outcome [2] | Potency [4] | Potency [5] | Potency [6] | Potency [7] | outcome [8] | Potency [10] | Potency [11] | max response [13] -45.9% | activity change % (negative = inhibition) [14] -4.91% | activation [15] -0.291% | activation [16] -2.63% | activation [17] 7.09% | max response [18] 5.23% | max response [19] -4.46% | max response [20] -15.1% | Potency [21] | max response [22] 11.4% | outcome [23]
-7.16%: max response [12]

CCCSC(=O)N(CCC)CCC
-0.108%: max response [9]
26.4%: max response [3]
inactive: activation [1] -2.67% | Potency [24] | outcome [2] | Potency [4] | Potency [7] | outcome [8] | Potency [10] | Potency [11] | Potency [25] | activation [15] 5.3% | activation [16] 0.695% | activation [17] 1.67% | max response [18] -0.593% | Potency [26] | max response [19] -2.88% | Potency [21] | max response [22] 1.18% | outcome [23]

O=[N+]([O-])c1cccc(I)c1
inactive: outcome [2]

Oc1ccc2cc(SSc3ccc4cc(O)ccc4c3)ccc2c1
inactive: outcome [2]

CCCCCCCC(=O)OC
inactive: outcome [2]

CC1CCC(C(C)C)C(O)C1 (stereo unspecified)
inactive: outcome [2]

S=C(S)NCCNC(=S)S
9.28%: max response [9]
inactive: activation [1] -2.17% | Potency [7] | Potency [10]
